This is part of a sample that, as a whole, favours compounds with a hit. Of some 79,000 tested, about 15% had one in any assay. Activity calls are given as the source filed them. Rule as the data show it: active = growth inhibition above about 70%; inactive = the rest.
assay: NCI Yeast Anticancer Drug Screen. Data for the rad50 strain (AID 155);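 also: 0% = growth of vehicle-only cultures of the same strain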; settings: S. cerevisiae rad50 strain growth inhibition; at 5.0 µM (retest, dose inferred, filed as 0.5); stronger effect = higher value
Procedure, shortened: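 Relative growth inhibition (compound vs vehicle) was measured in yeast with a defined repair-gene alteration.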

Structure (SMILES)	growth inhibition
CC(C)(C)CC(C)(C)c1ccc(O)cc1	-11% (inactive)
CC[n+]1c(/C=C/c2ccc(N(CCCl)CCCl)cc2)ccc2cc(I)ccc21	99% (active)
CCCCCCC1CCC2CCCC(C)N12 (centres undefined)	-5% (inactive)
C[N+](C)(C)CC1CCC(C[N+](C)(C)C)C1=O (centres undefined)	-1% (inactive)
CCC[CH2][Sn]1([CH2]CCC)[O]C(=O)c2cc(C)ccc2[O]1	82% (active)
COc1ccc(CC2C(=O)NC(C)C(=O)N(C)C3C(=O)N(C)C(Cc4ccc(O)c(c4)Oc4ccc(cc4)C3O)C(=O)NC(C)C(=O)NC(C)C(=O)N2C)cc1 (centres undefined)	-8% (inactive)
CC(=O)Nc1cccc([As+](C)(c2cccc(NC(C)=O)c2)c2cccc(NC(C)=O)c2)c1	-1% (inactive)
COC1OC(COC(C)=O)C(OC(C)=O)C(OC(C)=O)[C]1(OC(C)=O)[Hg][O]C(C)=O (centres undefined)	99% (active)
CCOC(=O)C(NC(=O)C(Cc1ccc(N(CCCl)CCCl)cc1)NC(C)=O)C(C)C (centres undefined)	-4% (inactive)
CN1c2cccc[c]2[Sn]([CH3])([CH3])[c]2ccccc21	98% (active)
Cc1ccc(C(=O)OC(C(=O)O)C(OC(=O)c2ccc(C)cc2)C(=O)O)cc1 (centres undefined) (tested in a mixture with another compound)	15% (inactive)
CC(C)(c1ccccc1)c1ccc(O)cc1	-5% (inactive)
CC1(C)N=C(N)N=C(N)N1CCCOc1ccc(NC(=O)c2ccc(S(=O)(=O)F)cc2)cc1	-3% (inactive)
CC1=CC2OC3CC4OC(=O)/C=C/C=C/C(=O)OCCC(C)C(O)C(=O)OCC2(CC1O)C4(C)C31CO1 (centres undefined)	96% (active)
C=CCOc1cc2c(ccc1=O)-c1c(cc(OC)c(OC)c1OC)CCC2NC(C)=O (centres undefined)	-3% (inactive)
c1ccc2c(c1)[As]=c1ccccc1=[As]2 (centres undefined)	65% (inactive)
CCC(C)(c1ccc(O)cc1)c1ccc(O)cc1	13% (inactive)
COc1cc(C2c3cc4c(cc3[C@@H](Nc3ccc(F)cc3)C3COC(=O)[C@H]23)OCO4)cc(OC)c1O (some centres undefined)	96% (active)
CC(C)(C)OC(=O)NC(CSC(c1ccccc1)(c1ccccc1)c1cccs1)C(=O)O (centres undefined)	7% (inactive)
CCOP(=S)(OCC)OC(c1ccc(Cl)cc1)c1ccc(Cl)cc1	3% (inactive)

Structure (SMILES)	growth inhibition
COc1ccc(OC)c(C=O)c1	1% (inactive)
CC(=O)Oc1cccc2c1CC(C[Se]c1ccccc1)C(=O)O2 (centres undefined)	11% (inactive)
CCOC(=S)S	43% (inactive)
CC(NCCN(C)C)C1CC2CCCCN2C1 (centres undefined)	-8% (inactive)
Nc1ncc(CCCCc2ccc(NC(=O)Nc3ccc(S(=O)(=O)F)cc3)cc2)c(N)n1	-1% (inactive)
CC#N.FC(F)(F)C#CC(F)(F)F.FC(F)(F)C#CC(F)(F)F.FC(F)(F)C#CC(F)(F)F.[W]	90% (active)
[Cl][Hg][CH2]CC1CC=CCC1 (centres undefined)	99% (active)
CC(=O)O[C@H]1CC[C@H]2[C@@H]3CCC4=CC(=O)CC[C@@H]4[C@H]3CC[C@]12C	2% (inactive)
c1ccc(P(CCP(c2ccccc2)c2ccccc2)CCP(c2ccccc2)c2ccccc2)cc1	98% (active)
Cc1cc(NCc2ccccc2)c2ccccc2[n+]1CCCCCCCCCC[n+]1c(C)cc(NCc2ccccc2)c2ccccc21	99% (active)
CCCCC(CC)CNP(=S)(NCC(CC)CCCC)NCC(CC)CCCC (centres undefined)	-3% (inactive)
Nc1c(Br)cc(Br)c2c1C(=O)c1ccccc1C2=O	5% (inactive)
O=[N+]([O-])/C=C/c1cc2c(cc1Br)OCO2	78% (active)
CC(Br)CN(CC(C)Br)c1ccc2c(c1)Cc1ccccc1-2 (centres undefined)	12% (inactive)
c1ccc2c[n+](CCCCCCCCCC[n+]3ccc4ccccc4c3)ccc2c1	67% (inactive)
CCC[CH2][Sn]([N]=C=S)([N]=C=S)[N]=C=S.O=P(c1ccccc1)(c1ccccc1)c1ccccc1.O=P(c1ccccc1)(c1ccccc1)c1ccccc1	-5% (inactive)
CN(CCC(N)CC(=O)NC1C=CC(n2ccc(N)nc2=O)OC1C(=O)O)C(=N)N (centres undefined)	48% (inactive)
O=C1C=CC(=O)N1c1cccc2ccccc12 (tested in a mixture with another compound)	-1% (inactive)
CN(C)c1ccc(N=Cc2c([O-])ccc3ccccc23)cc1.[C-]#[O+].[C-]#[O+].[Ir]	1% (inactive)

Reference: PubChem BioAssay (NCI)
